Tests used:
Experiment in all cases: log2 ratio of Biotin-Ahx-Ub-VS probe labelling (fragment/DMSO); higher = less target engagement (more negative = stronger competition), active = hit call of the paper (q ≤ 0.05, log2 ratio ≤ -1)
Conditions in all cases: compound concentration: 200 uM; treatment time: 3 h
[1] = molecular target: T1, USP19 (UniProt O94966)
T1 sequence (whole entry): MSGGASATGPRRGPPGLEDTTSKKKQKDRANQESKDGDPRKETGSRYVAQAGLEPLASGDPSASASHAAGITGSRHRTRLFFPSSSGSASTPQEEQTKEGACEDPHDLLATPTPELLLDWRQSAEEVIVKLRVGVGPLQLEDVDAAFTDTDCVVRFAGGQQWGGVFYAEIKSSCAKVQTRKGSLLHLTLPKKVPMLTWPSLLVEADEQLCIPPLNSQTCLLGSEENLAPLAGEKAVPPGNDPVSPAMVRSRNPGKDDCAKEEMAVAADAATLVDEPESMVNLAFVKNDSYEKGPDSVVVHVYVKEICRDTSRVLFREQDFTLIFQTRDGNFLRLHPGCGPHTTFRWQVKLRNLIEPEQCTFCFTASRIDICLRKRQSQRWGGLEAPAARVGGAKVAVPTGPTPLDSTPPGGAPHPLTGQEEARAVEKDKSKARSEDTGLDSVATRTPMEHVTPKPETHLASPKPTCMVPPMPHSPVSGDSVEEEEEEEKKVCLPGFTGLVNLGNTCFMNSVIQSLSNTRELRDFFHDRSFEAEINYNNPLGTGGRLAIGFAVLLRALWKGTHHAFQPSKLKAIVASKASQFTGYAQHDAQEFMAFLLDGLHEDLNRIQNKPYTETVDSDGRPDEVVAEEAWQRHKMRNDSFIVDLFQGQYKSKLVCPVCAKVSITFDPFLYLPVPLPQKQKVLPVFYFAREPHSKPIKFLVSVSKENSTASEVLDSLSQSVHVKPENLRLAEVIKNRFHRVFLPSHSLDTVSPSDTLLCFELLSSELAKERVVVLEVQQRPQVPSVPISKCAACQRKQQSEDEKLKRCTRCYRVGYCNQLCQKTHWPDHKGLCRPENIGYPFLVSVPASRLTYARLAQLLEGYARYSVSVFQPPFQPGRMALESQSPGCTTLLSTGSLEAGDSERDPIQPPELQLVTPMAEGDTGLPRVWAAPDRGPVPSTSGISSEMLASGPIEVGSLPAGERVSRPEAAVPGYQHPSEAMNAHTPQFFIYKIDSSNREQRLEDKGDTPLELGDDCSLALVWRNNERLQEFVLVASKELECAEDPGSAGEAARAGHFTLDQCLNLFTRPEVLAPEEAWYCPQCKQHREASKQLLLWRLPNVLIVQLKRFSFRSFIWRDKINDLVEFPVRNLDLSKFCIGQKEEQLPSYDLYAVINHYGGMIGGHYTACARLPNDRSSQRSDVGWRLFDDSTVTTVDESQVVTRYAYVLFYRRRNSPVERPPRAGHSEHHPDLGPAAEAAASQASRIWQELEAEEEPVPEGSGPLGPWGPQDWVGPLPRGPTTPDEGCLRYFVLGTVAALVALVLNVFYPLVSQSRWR
Procedure, shortened: (§1)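 Fragment (200 µM) or vehicle was incubated for 3 h with triplicate HEK293T lysate samples of 495 µg, which were then treated with Biotin-Ahx-Ub-VS at 0.5 µM final for 1 h. Labelled DUBs were enriched on NeutrAvidin, digested with LysC and trypsin, and analysed by diaPASEF LC-MS/MS. Values are average log2 fragment/vehicle ratios from an unpaired t-test on global-median-normalised Spectronaut label-free quantities, using proteins with ≥2 unique peptides.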

[2] = molecular target: T2, USP22 (UniProt Q9UPT9)
T2 sequence (whole entry): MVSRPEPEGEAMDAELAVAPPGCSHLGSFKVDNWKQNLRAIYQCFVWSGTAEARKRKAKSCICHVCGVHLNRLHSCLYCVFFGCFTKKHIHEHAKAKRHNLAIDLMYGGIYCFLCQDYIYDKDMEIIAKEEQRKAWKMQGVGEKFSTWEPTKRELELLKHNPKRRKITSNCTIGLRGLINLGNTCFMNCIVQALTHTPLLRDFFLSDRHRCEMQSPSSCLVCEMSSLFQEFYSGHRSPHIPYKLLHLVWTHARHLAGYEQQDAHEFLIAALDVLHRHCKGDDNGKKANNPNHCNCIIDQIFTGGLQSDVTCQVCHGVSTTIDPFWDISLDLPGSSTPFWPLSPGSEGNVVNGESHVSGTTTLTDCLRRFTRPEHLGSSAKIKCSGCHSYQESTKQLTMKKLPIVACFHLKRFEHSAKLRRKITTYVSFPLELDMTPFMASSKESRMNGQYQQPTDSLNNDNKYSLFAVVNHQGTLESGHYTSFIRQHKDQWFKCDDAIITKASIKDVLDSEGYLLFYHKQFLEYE
Procedure, shortened: as §1

[3] = molecular target: USP24 (UniProt Q9UPU5)
USP24, sequence (Q9UPU5 whole entry): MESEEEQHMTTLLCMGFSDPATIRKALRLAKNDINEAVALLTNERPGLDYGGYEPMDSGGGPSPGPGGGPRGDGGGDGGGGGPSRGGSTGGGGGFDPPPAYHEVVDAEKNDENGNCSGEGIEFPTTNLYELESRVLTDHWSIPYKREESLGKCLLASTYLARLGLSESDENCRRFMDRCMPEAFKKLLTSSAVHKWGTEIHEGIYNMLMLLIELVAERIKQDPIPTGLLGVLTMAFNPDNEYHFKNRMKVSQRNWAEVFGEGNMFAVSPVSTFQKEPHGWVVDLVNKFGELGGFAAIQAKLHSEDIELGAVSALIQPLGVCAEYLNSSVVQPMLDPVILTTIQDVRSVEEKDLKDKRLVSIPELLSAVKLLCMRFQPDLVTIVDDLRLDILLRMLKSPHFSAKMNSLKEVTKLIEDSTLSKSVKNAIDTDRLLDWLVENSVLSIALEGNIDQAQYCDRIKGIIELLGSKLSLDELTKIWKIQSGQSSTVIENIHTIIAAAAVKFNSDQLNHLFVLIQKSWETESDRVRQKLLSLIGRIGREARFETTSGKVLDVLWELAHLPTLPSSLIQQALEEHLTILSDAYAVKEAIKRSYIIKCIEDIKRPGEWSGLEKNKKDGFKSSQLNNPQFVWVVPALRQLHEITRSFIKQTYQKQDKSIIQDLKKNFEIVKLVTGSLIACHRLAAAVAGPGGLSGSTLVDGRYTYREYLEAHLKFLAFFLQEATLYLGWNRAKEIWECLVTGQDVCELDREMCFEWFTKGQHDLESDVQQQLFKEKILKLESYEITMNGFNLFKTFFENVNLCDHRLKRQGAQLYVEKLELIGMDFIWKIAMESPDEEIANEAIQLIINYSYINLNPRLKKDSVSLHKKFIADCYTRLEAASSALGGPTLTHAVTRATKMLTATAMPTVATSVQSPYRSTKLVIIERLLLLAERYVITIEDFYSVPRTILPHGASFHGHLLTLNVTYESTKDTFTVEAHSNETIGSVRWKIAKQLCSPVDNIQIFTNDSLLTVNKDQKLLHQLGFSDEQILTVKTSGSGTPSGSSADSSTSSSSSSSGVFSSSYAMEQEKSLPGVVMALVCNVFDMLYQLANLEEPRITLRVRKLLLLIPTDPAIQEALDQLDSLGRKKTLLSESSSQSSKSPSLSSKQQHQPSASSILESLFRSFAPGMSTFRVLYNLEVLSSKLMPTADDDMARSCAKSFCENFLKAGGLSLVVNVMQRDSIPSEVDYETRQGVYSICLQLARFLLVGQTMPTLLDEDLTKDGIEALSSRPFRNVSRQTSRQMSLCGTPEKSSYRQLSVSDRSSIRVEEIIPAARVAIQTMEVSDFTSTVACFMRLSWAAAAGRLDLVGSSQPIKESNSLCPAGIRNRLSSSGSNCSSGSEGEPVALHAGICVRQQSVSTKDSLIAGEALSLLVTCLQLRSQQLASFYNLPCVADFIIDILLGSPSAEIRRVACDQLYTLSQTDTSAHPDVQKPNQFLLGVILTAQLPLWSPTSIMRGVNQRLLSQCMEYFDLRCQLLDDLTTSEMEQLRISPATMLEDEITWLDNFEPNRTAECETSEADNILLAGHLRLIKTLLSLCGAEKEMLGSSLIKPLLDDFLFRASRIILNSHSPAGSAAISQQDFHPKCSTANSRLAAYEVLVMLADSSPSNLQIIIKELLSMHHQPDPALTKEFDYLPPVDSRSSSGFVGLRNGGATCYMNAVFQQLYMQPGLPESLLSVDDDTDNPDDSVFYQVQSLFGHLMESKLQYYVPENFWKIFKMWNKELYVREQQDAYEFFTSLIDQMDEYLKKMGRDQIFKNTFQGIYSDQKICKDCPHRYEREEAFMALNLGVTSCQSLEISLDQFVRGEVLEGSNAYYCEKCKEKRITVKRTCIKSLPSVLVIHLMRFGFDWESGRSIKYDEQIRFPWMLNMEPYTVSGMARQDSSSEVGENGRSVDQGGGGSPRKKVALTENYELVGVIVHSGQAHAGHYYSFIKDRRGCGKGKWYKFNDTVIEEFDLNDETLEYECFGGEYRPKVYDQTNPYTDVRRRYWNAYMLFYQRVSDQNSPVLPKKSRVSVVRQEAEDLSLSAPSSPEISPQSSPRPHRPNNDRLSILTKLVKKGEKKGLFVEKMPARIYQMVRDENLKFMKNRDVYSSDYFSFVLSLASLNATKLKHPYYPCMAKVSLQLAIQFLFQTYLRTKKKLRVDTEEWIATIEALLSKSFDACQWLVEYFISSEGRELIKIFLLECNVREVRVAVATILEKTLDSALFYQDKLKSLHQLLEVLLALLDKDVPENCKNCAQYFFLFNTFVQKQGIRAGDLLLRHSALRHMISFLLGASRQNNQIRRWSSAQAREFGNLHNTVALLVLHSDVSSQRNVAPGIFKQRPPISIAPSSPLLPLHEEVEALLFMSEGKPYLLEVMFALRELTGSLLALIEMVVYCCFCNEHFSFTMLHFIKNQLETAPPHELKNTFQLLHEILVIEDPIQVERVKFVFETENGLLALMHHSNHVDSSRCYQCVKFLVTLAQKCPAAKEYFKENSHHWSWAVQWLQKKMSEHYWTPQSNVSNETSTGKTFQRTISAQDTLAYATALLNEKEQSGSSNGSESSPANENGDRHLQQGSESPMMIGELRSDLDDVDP
Procedure, shortened: as §1

[4] = molecular target: T3, USP25 (UniProt Q9UHP3)
T3 sequence (whole entry): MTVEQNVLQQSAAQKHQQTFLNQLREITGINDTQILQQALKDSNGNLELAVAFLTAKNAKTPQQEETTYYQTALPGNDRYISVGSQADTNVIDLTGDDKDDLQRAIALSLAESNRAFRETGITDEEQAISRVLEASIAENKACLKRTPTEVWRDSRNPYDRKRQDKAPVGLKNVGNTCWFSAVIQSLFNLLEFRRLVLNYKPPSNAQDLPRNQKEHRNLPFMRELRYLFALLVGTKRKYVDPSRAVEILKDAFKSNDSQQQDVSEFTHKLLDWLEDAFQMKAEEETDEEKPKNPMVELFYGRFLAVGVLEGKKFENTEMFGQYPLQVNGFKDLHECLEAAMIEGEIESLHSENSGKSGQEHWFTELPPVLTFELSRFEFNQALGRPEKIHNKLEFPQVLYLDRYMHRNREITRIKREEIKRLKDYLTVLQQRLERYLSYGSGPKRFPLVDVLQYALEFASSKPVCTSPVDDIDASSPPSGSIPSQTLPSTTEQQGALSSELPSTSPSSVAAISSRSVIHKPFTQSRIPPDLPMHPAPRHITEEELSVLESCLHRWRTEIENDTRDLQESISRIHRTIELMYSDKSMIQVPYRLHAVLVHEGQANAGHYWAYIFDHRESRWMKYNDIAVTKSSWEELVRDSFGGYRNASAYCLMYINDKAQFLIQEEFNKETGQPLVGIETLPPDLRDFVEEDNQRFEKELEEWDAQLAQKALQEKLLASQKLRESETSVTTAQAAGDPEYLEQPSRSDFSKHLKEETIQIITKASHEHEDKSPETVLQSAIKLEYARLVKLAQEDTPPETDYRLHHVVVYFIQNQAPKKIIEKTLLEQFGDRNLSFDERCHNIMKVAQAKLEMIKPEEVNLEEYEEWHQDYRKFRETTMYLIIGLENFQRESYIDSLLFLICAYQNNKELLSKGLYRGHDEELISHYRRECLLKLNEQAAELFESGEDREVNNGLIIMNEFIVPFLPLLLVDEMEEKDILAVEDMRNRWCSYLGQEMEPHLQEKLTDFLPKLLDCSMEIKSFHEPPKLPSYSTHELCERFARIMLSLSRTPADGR
Procedure, shortened: as §1

[5] = molecular target: T4, USP28 (UniProt Q96RU2)
T4 sequence (whole entry): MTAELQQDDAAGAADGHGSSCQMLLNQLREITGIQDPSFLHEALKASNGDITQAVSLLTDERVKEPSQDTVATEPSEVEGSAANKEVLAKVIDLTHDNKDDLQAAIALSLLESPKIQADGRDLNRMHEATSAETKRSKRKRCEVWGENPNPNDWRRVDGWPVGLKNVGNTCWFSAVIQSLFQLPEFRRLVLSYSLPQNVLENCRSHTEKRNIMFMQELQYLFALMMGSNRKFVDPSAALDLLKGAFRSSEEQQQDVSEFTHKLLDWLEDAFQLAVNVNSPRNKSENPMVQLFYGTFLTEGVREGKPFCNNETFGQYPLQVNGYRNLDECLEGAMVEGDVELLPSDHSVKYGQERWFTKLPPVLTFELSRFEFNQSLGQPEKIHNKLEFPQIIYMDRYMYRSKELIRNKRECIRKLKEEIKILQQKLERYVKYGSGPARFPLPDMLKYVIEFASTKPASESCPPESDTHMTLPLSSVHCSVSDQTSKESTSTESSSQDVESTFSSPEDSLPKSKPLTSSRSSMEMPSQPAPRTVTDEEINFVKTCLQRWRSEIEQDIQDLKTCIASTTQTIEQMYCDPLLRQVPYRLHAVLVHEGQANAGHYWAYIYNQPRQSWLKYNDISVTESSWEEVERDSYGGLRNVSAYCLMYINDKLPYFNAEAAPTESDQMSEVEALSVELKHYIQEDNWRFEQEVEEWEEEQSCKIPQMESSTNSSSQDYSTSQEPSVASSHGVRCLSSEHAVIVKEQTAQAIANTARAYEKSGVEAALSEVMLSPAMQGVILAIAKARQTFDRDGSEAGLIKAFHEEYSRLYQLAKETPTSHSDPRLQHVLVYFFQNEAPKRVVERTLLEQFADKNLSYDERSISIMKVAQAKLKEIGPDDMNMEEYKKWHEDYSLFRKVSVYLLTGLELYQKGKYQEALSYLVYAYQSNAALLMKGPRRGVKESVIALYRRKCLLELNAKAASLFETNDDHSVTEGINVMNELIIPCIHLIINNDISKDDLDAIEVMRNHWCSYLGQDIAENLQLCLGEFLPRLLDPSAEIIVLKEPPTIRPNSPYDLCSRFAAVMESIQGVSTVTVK
Procedure, shortened: as §1

Measured: log2 ratio of Biotin-Ahx-Ub-VS probe labelling

O=C(CCl)NCc1noc(C2CC2)n1
inactive: [1] 0.0297 | [2] -0.122 | [3] -0.225 | [4] -0.329 | [5] -0.393
